Source: PubChem BioAssay (National Center for Advancing Translational Sciences (NCATS))
Sampled rows, rich in hits. Any-hit rate of the full collection: about 7.3%.
Tau ThT inhib: qHTS for Inhibitors of Tau Fibril Formation, Thioflavin T Binding; recombinant tau K18 P301L, heparin-induced fibrillization, ThT fluorescence; Potency, µM (titrated, usually from 57.4 µM), without a hit: at the top dose activity, negative = inhibition, actives largely listed as inhibitors; 2.1% of 270,000 active; AID 1460, 2008; also: nearly all actives have a fitted effect of over 55% in size
Target sequence (P10636 561-689 P618L limits assumed): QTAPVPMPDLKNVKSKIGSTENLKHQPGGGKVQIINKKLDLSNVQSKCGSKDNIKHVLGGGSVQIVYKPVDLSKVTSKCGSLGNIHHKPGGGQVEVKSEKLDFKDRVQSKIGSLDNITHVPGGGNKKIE
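Tau K18 P301L fragment (15 uM unlabeled plus 0.24 uM Alexa 594-labeled) in 100 mM sodium acetate pH 7 with compound, fibrillization induced by 20 uM heparin for 6 hr at 37 C. Thioflavin T (30 uM) added, fluorescence read after 1 hr (ex 450, em 510 nm).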
Tau fluor cs: Counterscreen qHTS for Inhibitors of Tau Fibril Formation, Fluorescence Polarization | tau K18 P301L (four-repeat tau fragment) Alexa594 fluorescence, heparin fibrillization | 0.93% of 280,000 active | AID 1463, 2008 | Potency, µM (highest dose often 57.7 µM), without a hit: at the highest dose activity change, negative = decrease; also: nearly all actives have a fitted effect of over 55% in size
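Human K18 P301L tau (15 uM unlabeled plus 0.24 uM Alexa 594-labeled, final) in 100 mM sodium acetate pH 7 was mixed with compound and 20 uM heparin and incubated 6 hr at 37 C.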
Tau FP inhib: qHTS for Inhibitors of Tau Fibril Formation, Fluorescence Polarization; 0.39% of 280,000 active; Potency, µM (doses to about 57.7 µM), for inactives: at the highest dose activity, negative = inhibition, actives largely listed as inhibitors; K18 P301L tau heparin fibrillization, Alexa594 FP, 6 h; also: nearly all actives have a fitted effect of over 55% in size
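K18 P301L tau (15 uM unlabeled/0.24 uM Alexa 594-labeled, final) + compound + heparin 20 uM final; 100 mM NaOAc pH 7; 6 hr 37 C; ThT 30 uM final added, 1 hr RT; FP ex 555/em 632 nm.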
RORgamma inh: qHTS for inhibitors of ROR gamma transcriptional activity. Nuclear receptor ROR-gamma (Mus musculus), P51450. Drosophila S2 Gal4-RORgamma UAS-luciferase reporter, 20 h. Potency, µM (series often up to 53.6 µM), inactives show top-dose activity change, negative = inhibition, usual class: inhibitors. 5.4% of 310,000 active. AID 2551, 2010; also: nearly all actives have a fitted effect of over 60% in size
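Stable Schneider cell line, Gal4 DNA-binding domain fused to ROR gamma, UAS-luciferase. Cmpd 1 hr RT → CuSO4 700 uM final → 20 hr RT → luciferase reagent 10 min → luminescence.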
VP16 counter: VP16 counterscreen qHTS for inhibitors of ROR gamma transcriptional activity. 3.5% of 310,000 active. AID 2546, 2010. Drosophila S2 Gal4-VP16 UAS-luciferase, luminescence, 20 h. Potency, µM (doses to about 53.6 µM), for the others: top-dose activity, negative = inhibition, actives largely listed as inhibitors;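 also: Gal4-VP16 expression switched on by copper sulfate through the metallothionein promoter; nearly all actives have a fitted effect of over 50% in size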
* hit, by the source's call; ? = inconclusive; nt = no result given; ! = not confirmed by another sample; [ ] = another dose, or the depositor's remark. Calls follow the shape of the dose curve; as a rule, active = well fitted curve in the direction sought with a large enough effect; inconclusive = small, poorly fitted or top-dose-only effect, or another doubt; inactive = no such curve, though single readings can be large; an effect the other way counts as inactive or inconclusive. % is scaled to controls: 0 for no effect and ±100 for the full control effect; potency is read from the fitted curve at half-maximal effect.

SMILES	Tau ThT inhib	Tau fluor cs	Tau FP inhib	RORgamma inh	VP16 counter
COc1ccc(NC(=O)C2C3C=CC4(O3)C2C(=O)N(CCN2CCCCC2C)C4C(=O)NC2CCCCC2)cc1 (configuration not stated)	nt	nt	nt	3%	0%
CCn1c(NC(=O)c2cccs2)nc2ccccc21	?	-16%	-4%	0.71µM*	1.1µM*
COc1ccc(-n2c(N)c(-c3nc4ccccc4n3C)sc2=S)cc1	?	-23%	0%	6.3µM*	-13%
Cc1ccc(C)c(NC(=O)Cn2c(=O)n(Cc3ccc4c(c3)OCO4)c(=O)c3ccccc32)c1	10%	-1%	-7%	nt	nt
COc1ccc(N2CCN(C(c3cccs3)C(C)NC(=O)C(=O)N3CCCC3)CC2)cc1 (configuration not stated)	nt	nt	nt	7%	2%
CC(C)(C)c1cn(-c2ccc(Cl)cc2)c(=S)[nH]1	-14%	-12%	-3%	4.5µM*	5.6µM*
CC1=CC(C)(C)N2C(=O)C(=Nc3ccc(O)cc3)c3cccc1c32	13µM*	?	28µM*	-14%	?
O=C(Nc1ccc(C(F)(F)F)cn1)Nc1cccs1	-2%	-20%	6%	20%	?
Nc1nc2c(ncn2C2OC(COC(=O)c3ccccc3)C(OC(=O)c3ccccc3)C2OC(=O)c2ccccc2)c(=O)[nH]1 (configuration not stated)	11%	-18%	?	-10%	-13%
CCOC(=O)c1c(C)[nH]c(C)c1S(=O)(=O)N1CCC(C(=O)Nc2ccc(F)cc2F)CC1	-16%	-21%	-1%	nt	nt
O=C1NCN(c2ccccc2)C12CCN(CCCC(c1ccc(F)cc1)c1ccc(F)cc1)CC2	?	?	?	13µM*!	18µM*!
COc1ccc(CNC(=O)c2ccc(NC(=O)N3CCSc4ncccc43)cc2)c(OC)c1	-7%	-12%	-7%	nt	nt
COc1ccc(-c2nc(/C=C3\C(C)=Nc4ccccc43)c(O)o2)cc1	4µM*	8.9µM*[quencher]	?	12%	-1%
Fc1ccc(CNC(=S)NCc2ccc(F)cc2)cc1	4%	-12%	-4%	11µM*	?
S=C(NCCNC(=S)Nc1ccccc1)Nc1ccccc1	nt	nt	nt	-37%[1.91 µM]	0%
CCCOc1ccc(/C=C/C(=O)Nc2sc(C)c(C)c2C(=O)OCC)cc1OC	28µM*	-20%	?	nt	nt
C/C(=N/NC(=O)c1cccs1)c1c(C)[nH]n(-c2nc3ccccc3s2)c1=O	?	-13%	9%	1.4µM*	2µM*
COc1nc(/C=C/N(C)C)c([N+](=O)[O-])c(OC)n1	8.9µM*	?	-6%	6%	3%
N#Cc1ccc(COC(=O)CCc2c[nH]c3ccccc23)cc1	nt	nt	nt	-11%	-6%
NC(=S)Nc1ccc(Cl)c(Cl)c1	nt	-4%	7%	-18%	0%
O=C(C(=O)N1CCCc2ccccc21)N1CCCc2ccccc21	24%	15%	3%	20%	-8%
CC(=O)c1c(C)nc(Nc2nc(C)c3cc(C)ccc3n2)nc1C	-13%	-12%	-6%	4µM*	?
O=[N+]([O-])c1ccccc1/C=C/C=N/Nc1nc(N2CCCCC2)nc(N2CCCCC2)n1	-13%	-5%	12%	11µM*	-8%
COc1cccc(OCCn2cc(/C=N/NC(=O)c3ccncc3)c3ccccc32)c1	?	14µM*[quencher]	10%	?	10µM*
COc1ccc2c(c1)c(C1=C(c3c[nH]c4ccccc34)C(=O)NC1=O)cn2CCCN(C)C	nt	nt	nt	20%	-5%
CC(=O)c1cccc(S(=O)(=O)NCC(C)(C)N2CCOCC2)c1	nt	nt	nt	-20%	1%
CCCCn1c(-c2csc3c2CCC(C)C3)n[nH]c1=S (configuration not stated)	?	-22%	13%	0.79µM*	2.5µM*
COc1ccc2c(c1)C(=O)[C@H](OC(=O)NCc1ccc3c(c1)OCO3)[C@@H](c1ccc(OC)c(Br)c1)O2	-3%	-15%	-6%	-10%	3%
CC(=O)c1ccc(N2CCN(S(=O)(=O)c3ccc(-c4coc(C)n4)cc3)CC2)cc1	-5%	-5%	-3%	nt	nt
CC(C1CC2CCC1C2)n1c(-c2ccco2)n[nH]c1=S (configuration not stated)	-6%	-3%	-3%	1.3µM*	6.3µM*
